Screening data from PubChem.
In the library only some 4.1% were active in any assay of this set; here they are far more common.
MazEF act = activators of E. coli MazEF toxin-antitoxin RNase, primary screen, biochemical, fluorescence, uHTS. activation, % at 20 µM. 350,000 tested, 0.32% active. FAM/BHQ RNA-DNA oligo cleavage fluorescence, 5 h. Endoribonuclease toxin MazF (Escherichia coli (strain K12)), P0AE70; in the data active = activation above about 50%
Target sequence (P0AE70 whole entry, looked up): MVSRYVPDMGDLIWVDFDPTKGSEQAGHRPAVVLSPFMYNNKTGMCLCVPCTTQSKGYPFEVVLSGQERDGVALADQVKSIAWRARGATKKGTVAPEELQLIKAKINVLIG
BoNT-A LC inh2 = BoNT/A light chain protease inhibitors, primary screen, biochemical, flow cytometry, MLPCN library | inhibition, % at 10 µM | multiplex microsphere protease substrate cleavage | 360,000 tested, 0.17% active | Botulinum neurotoxin type A light chain protease (Clostridium botulinum A str. ATCC 3502)
Anthrax LF prot = Bacillus anthracis LF protease inhibitors, primary screen, biochemical, multiplex microsphere, MLPCN library; Lethal factor (Bacillus anthracis), P15917; multiplex microsphere protease cleavage assay; inhibition, % at 10 µM; 360,000 tested, 0.12% active
Bead autofluor = compound fluorescence in toxin protease inhibitor counterscreen; compound autofluorescence counterscreen, microsphere flow cytometry; stronger effect = higher value; fluorescence intensity (concentration not given with the values); 360,000 tested, 3.1% active; AID 624483; in the data active = fluorescence intensity above about 16000; inconclusive = no clear call, values can overlap the other calls
BoNT-F LC inh = BoNT/F light chain protease inhibitors, primary screen, biochemical, flow cytometry, MLPCN library; Botulinum neurotoxin type F light chain protease (Clostridium botulinum); Multiplex microsphere protease cleavage assay; inhibition, % at 10 µM; 360,000 tested, 0.22% active; in the data active = inhibition above about 35%, passing the limit was not always enough; inconclusive = no clear call, values can overlap the other calls
DUSP3 inh = VHR1 phosphatase inhibitors, primary screen, biochemical, absorbance, uHTS. recombinant VHR phosphatase, pNPP absorbance. inhibition, % at 13.3 µM. 290,000 tested, 0.52% active. AID 1654, 2009; in the data active = inhibition above about 50%
Target sequence (P51452 whole entry, looked up): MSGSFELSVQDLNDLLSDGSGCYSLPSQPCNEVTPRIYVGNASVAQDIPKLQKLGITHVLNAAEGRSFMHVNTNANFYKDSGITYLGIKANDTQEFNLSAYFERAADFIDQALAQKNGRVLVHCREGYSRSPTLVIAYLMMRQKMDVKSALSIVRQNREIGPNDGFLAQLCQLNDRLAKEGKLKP
Hits are given with their value. Rule as the data show it, unless noted: active = inhibition above about 30%; inconclusive = no clear call, values can overlap the other calls; inactive = below that.

`COc1ccccc1Oc1cc(F)nc(N)n1` gave MazEF act inactive, BoNT-A LC inh2 inconclusive, Anthrax LF prot inactive, Bead autofluor 17544, BoNT-F LC inh inactive and DUSP3 inh inactive.
For CN(C)CC(C)(C)CNC(=O)C1CCN(CCCc2ccccc2)CC1 the results were MazEF act inactive, BoNT-A LC inh2 inactive, Anthrax LF prot inactive, Bead autofluor inactive, BoNT-F LC inh inactive and DUSP3 inh 55.
`CCCN(CC(=O)Nc1ccccc1C)C(=O)c1ccc(N2CCCC2)c([N+](=O)[O-])c1` gave MazEF act inactive, BoNT-A LC inh2 inactive, Anthrax LF prot inactive, Bead autofluor inactive and BoNT-F LC inh inactive.
Screening Cc1cccc(NC(=O)CCNC(=O)c2ccco2)c1 returned MazEF act inactive, BoNT-A LC inh2 inactive, Anthrax LF prot inactive, Bead autofluor inactive, BoNT-F LC inh inactive and DUSP3 inh 50.8.
COc1ccc(CN(C)C(=O)c2cccc(NS(=O)(=O)c3ccccc3)c2)c(OC)c1 was read as MazEF act inactive, BoNT-A LC inh2 inactive, Anthrax LF prot inactive, Bead autofluor inactive, BoNT-F LC inh inactive and DUSP3 inh inactive.
Screening CCNC(=O)C1(C)CCN(C(=O)c2ccc(OC(F)F)cc2)C1 (stereo not drawn) returned BoNT-A LC inh2 inactive, Anthrax LF prot inactive, Bead autofluor inactive and BoNT-F LC inh inactive.
CC1=Nc2ccccc2/C1=C\c1nc(-c2ccc(F)cc2)oc1O was read as MazEF act active, BoNT-A LC inh2 inactive, Anthrax LF prot inactive, Bead autofluor inactive, BoNT-F LC inh inactive and DUSP3 inh inactive.
For COc1ccc(C(=O)Nc2nc3c(s2)Cc2cc(OC)ccc2-3)cc1 the results were MazEF act inactive, BoNT-A LC inh2 inactive, Anthrax LF prot inactive, Bead autofluor inactive, BoNT-F LC inh inactive and DUSP3 inh inactive.
CS(=O)(=O)N1CCN(c2ccc(NC(=O)c3ccc(-c4ccc(Cl)cc4)o3)cc2)CC1 was read as MazEF act inactive, BoNT-A LC inh2 inactive, Anthrax LF prot inactive, Bead autofluor 17675, BoNT-F LC inh inactive and DUSP3 inh inactive.
Cc1ccc(S(=O)(=O)NCCCNC(=O)c2ccccc2)cc1 was read as MazEF act inactive, BoNT-A LC inh2 inactive, Anthrax LF prot inactive, Bead autofluor 23361, BoNT-F LC inh inactive and DUSP3 inh inactive.
For Cc1cccc(C(=O)OCC(=O)NCc2ccco2)c1 the results were MazEF act inactive, BoNT-A LC inh2 inactive, Anthrax LF prot inactive, Bead autofluor inactive and BoNT-F LC inh inactive.
CCn1nc(CCC(=O)O)c2ccccc2c1=O was read as MazEF act inactive, BoNT-A LC inh2 inactive, Anthrax LF prot inactive, Bead autofluor 22340, BoNT-F LC inh inactive and DUSP3 inh inactive.
For C#CCN1C(=O)S/C(=C\c2ccc(N3CCOCC3)cc2C)C1=O the results were MazEF act 310, BoNT-A LC inh2 inactive, Anthrax LF prot inactive, Bead autofluor inactive, BoNT-F LC inh inactive and DUSP3 inh inactive.
Screening O=S(=O)(Nc1nc(-c2ccccc2)cs1)c1cccc(C(F)(F)F)c1 returned MazEF act inactive, BoNT-A LC inh2 inactive, Anthrax LF prot inactive, Bead autofluor inactive, BoNT-F LC inh inactive and DUSP3 inh inactive.
For COc1ccc2c(c1)C(CC(=O)NN)CCC2 (stereo not drawn) the results were MazEF act inactive, BoNT-A LC inh2 inactive, Anthrax LF prot inactive, Bead autofluor inactive and BoNT-F LC inh inactive.
Screening COc1ccc(N(C(=O)c2ccco2)S(=O)(=O)c2ccccc2)cc1 returned MazEF act inactive, BoNT-A LC inh2 inactive, Anthrax LF prot inactive, Bead autofluor inactive, BoNT-F LC inh inactive and DUSP3 inh inactive.
Screening COC(=O)C(N)Cc1ccc(O)c(O)c1 (stereo not drawn) returned MazEF act inactive, BoNT-A LC inh2 inactive, Anthrax LF prot inactive, Bead autofluor inactive, BoNT-F LC inh inactive and DUSP3 inh inactive.
Screening CN(CC(=O)N/N=C/c1ccc(F)cc1)S(=O)(=O)c1ccccc1 returned MazEF act inactive, BoNT-A LC inh2 inactive, Anthrax LF prot inactive, Bead autofluor inactive and BoNT-F LC inh inactive.
COc1cccc(CN2CCN(S(=O)(=O)c3ccc(Cl)s3)CC2)c1 was read as MazEF act inactive, BoNT-A LC inh2 inactive, Anthrax LF prot inactive, Bead autofluor inactive, BoNT-F LC inh inactive and DUSP3 inh inactive.
